Measured values published in PubChem BioAssay (NCI).
The panel holds about 83,000 compounds, 20% with a hit somewhere; the sample as a whole holds those more often.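 Interpretation: 100, growth as untreated; towards 0, rising growth inhibition; 0, no net growth; 0 to -100, cell death. Compounds scoring below 10 were considered active.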 The source made the active and inactive calls.

How the values were obtained:
Assay in all cases: NCI-60 one-dose screen, 48 h (100 = growth as untreated, 0 = no growth, -100 = all killed)
NCI-H460 lung = settings: 10 µM unless noted
HOP-92 NSCLC = settings: 10 µM unless noted
MDA-MB-231 breast = settings: 10 µM unless noted
RXF 393 renal = settings: 10 µM unless noted
SNB-75 CNS = settings: 10 µM unless noted
SNB-19 CNS = settings: 10 µM unless noted
SK-MEL-5 melanoma = settings: 10 µM unless noted
LOX IMVI melanoma = settings: 10 µM unless noted
UO-31 renal = settings: 10 µM unless noted
CAKI-1 renal = settings: 10 µM unless noted
MOLT-4 leukemia = settings: 10 µM
SR leukemia = settings: 10 µM
OVCAR-4 ovarian = settings: 10 µM unless noted
SK-OV-3 ovarian = settings: 10 µM unless noted
MDA-MB-435 melanoma = settings: 10 µM unless noted
SW-620 colon = settings: 10 µM unless noted
HCC-2998 colon = settings: 10 µM unless noted
KM12 colon = settings: 10 µM unless noted
T-47D breast = settings: 10 µM unless noted
HCT-116 colon = settings: 10 µM unless noted

Measured: growth

CCC[CH2][Sn]1([CH2]CCC)[O]C(=O)c2cccc([N+](=O)[O-])c2C(=O)[O]1
active: NCI-H460 lung -5.56% | HOP-92 NSCLC -91.7% | MDA-MB-231 breast -89.1% | RXF 393 renal -95.2% | SNB-75 CNS -82.3% | SNB-19 CNS -92.8% | SK-MEL-5 melanoma -89.8% | LOX IMVI melanoma -72% | UO-31 renal -100% | CAKI-1 renal -93.4% | MOLT-4 leukemia -24.4% | SR leukemia -31.6% | OVCAR-4 ovarian -91.6% | MDA-MB-435 melanoma -99.2% | SW-620 colon -54.6% | HCC-2998 colon -84.7% | KM12 colon -83.9%
inactive: SK-OV-3 ovarian 12.2%

CCOc1c(Cl)cc(CNC(C)C(O)c2ccccc2)cc1OC (configuration not stated)
inactive: NCI-H460 lung 75.1% | HOP-92 NSCLC 27% | MDA-MB-231 breast 59.9% | RXF 393 renal 67% | SNB-19 CNS 91.6% | SK-MEL-5 melanoma 82.7% | LOX IMVI melanoma 57.1% | UO-31 renal 92.6% | CAKI-1 renal 87.9% | MOLT-4 leukemia 41.9% | SR leukemia 10.8% | SK-OV-3 ovarian 86.3% | T-47D breast 86% | SW-620 colon 43.4% | HCT-116 colon 59.2% | HCC-2998 colon 81.3% | KM12 colon 55.3%
active: SNB-75 CNS -15.5% | MDA-MB-435 melanoma 1.97%

Cc1nnc([S-])s1.[Au+].c1ccc([PH+](c2ccccc2)c2ccccc2)cc1
inactive: NCI-H460 lung 57.3% | SNB-19 CNS 19.2% | OVCAR-4 ovarian 36.2% | HCC-2998 colon 37% | KM12 colon 49.1%
active: HOP-92 NSCLC -76.6% | MDA-MB-231 breast 4.44% | RXF 393 renal -84.6% | SK-MEL-5 melanoma -45.9% | LOX IMVI melanoma -60.6% | UO-31 renal -3.87% | CAKI-1 renal -26.8% | MOLT-4 leukemia -9.08% | SR leukemia 7.04% | T-47D breast -40.2% | MDA-MB-435 melanoma 5.65% | SW-620 colon -70.6% | HCT-116 colon -60.1%

OC1CCCCC1N1CCC(c2ccccc2)CC1 (configuration not stated)
inactive: NCI-H460 lung 109% | MDA-MB-231 breast 119% | RXF 393 renal 124% | SNB-75 CNS 86% | SNB-19 CNS 117% | SK-MEL-5 melanoma 106% | LOX IMVI melanoma 99.4% | UO-31 renal 82.5% | CAKI-1 renal 96.5% | MOLT-4 leukemia 79.9% | SR leukemia 94% | OVCAR-4 ovarian 109% | SK-OV-3 ovarian 104% | T-47D breast 96.8% | MDA-MB-435 melanoma 100% | SW-620 colon 99.3% | HCT-116 colon 94.5% | HCC-2998 colon 93.2% | KM12 colon 104%

C[C@]12C[C@H](O)[C@H]3[C@@H](CCC4=CC(=O)CC[C@@]43C)[C@@H]1CC[C@@H]2O
inactive: NCI-H460 lung 108% | HOP-92 NSCLC 95.5% | MDA-MB-231 breast 103% | RXF 393 renal 109% | SNB-75 CNS 85.7% | SNB-19 CNS 104% | SK-MEL-5 melanoma 100% | LOX IMVI melanoma 96% | UO-31 renal 77.7% | CAKI-1 renal 88% | MOLT-4 leukemia 103% | SR leukemia 97.4% | OVCAR-4 ovarian 104% | SK-OV-3 ovarian 105% | T-47D breast 105% | MDA-MB-435 melanoma 101% | SW-620 colon 107% | HCT-116 colon 101% | HCC-2998 colon 95.3% | KM12 colon 105%

CC(=O)OC1CCC2(C)C(=CCC3C4CC(CN5CC5)C(=O)C4(C)CCC32)C1 (configuration not stated)
inactive: NCI-H460 lung 88.2% | HOP-92 NSCLC 92.1% | MDA-MB-231 breast 99.6% | RXF 393 renal 93.6% | SNB-75 CNS 93.9% | SNB-19 CNS 98.4% | SK-MEL-5 melanoma 99.1% | LOX IMVI melanoma 44.1% | UO-31 renal 34.1% | CAKI-1 renal 88% | MOLT-4 leukemia 15.6% | SR leukemia 22.9% | OVCAR-4 ovarian 83.1% | SK-OV-3 ovarian 98.2% | MDA-MB-435 melanoma 90.4% | SW-620 colon 65.3% | HCT-116 colon 74.4% | HCC-2998 colon 112%
active: T-47D breast -11.8% | KM12 colon -3.45%

CNC(=O)O/N=C(/C)c1ccc(Cl)cc1
inactive: NCI-H460 lung 113% | HOP-92 NSCLC 86.4% | MDA-MB-231 breast 120% | RXF 393 renal 110% | SNB-75 CNS 87.4% | SNB-19 CNS 112% | SK-MEL-5 melanoma 101% | LOX IMVI melanoma 106% | UO-31 renal 83.8% | CAKI-1 renal 98.2% | MOLT-4 leukemia 93.9% | SR leukemia 90% | OVCAR-4 ovarian 97.3% | SK-OV-3 ovarian 96.8% | T-47D breast 91.8% | MDA-MB-435 melanoma 98.3% | SW-620 colon 117% | HCC-2998 colon 105% | KM12 colon 114%

C/C(=N/OC(=O)N(C)C)c1cc(Cl)ccc1Cl
inactive: NCI-H460 lung 105% | HOP-92 NSCLC 107% | MDA-MB-231 breast 111% | RXF 393 renal 102% | SNB-75 CNS 82.1% | SNB-19 CNS 101% | SK-MEL-5 melanoma 100% | UO-31 renal 77.4% | CAKI-1 renal 98.9% | MOLT-4 leukemia 89.7% | SR leukemia 90.7% | OVCAR-4 ovarian 107% | SK-OV-3 ovarian 98.3% | T-47D breast 96.7% | MDA-MB-435 melanoma 99.2% | SW-620 colon 101% | HCT-116 colon 101% | HCC-2998 colon 102% | KM12 colon 106%
